# Screens from PubChem.
# SARS PLP yeast: qHTS of Yeast-based Assay for SARS-CoV PLP | S. cerevisiae expressing SARS-CoV PLpro, growth rescue | Potency, µM (highest dose often 32.9 µM), for the others: at the highest dose activity, positive = growth rescue, hits mostly activators | 0.19% of 330,000 active | AID 485353, 2010; calls by dose curve; note: potency is the fitted concentration of half-maximal effect; 0% is about no effect; nearly all actives have a fitted effect of over 55% in size
# Pf growth 96h: Primary qHTS for delayed death inhibitors of the malarial parasite plastid, 96 hour incubation | P. falciparum luciferase reporter growth, 96 h | Potency, µM (top dose mostly 28.7 µM), without a hit: at the highest dose activity change, negative = inhibition, hits mostly inhibitors | 6.9% of 320,000 active; note: potency is the fitted concentration of half-maximal effect; % is set by controls: 0 for no effect and ±100 for the full control effect
#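 Cell-based qHTS: luciferase-tagged P. falciparum in erythrocytes (2% hematocrit, 0.05% parasitemia final) incubated with compounds for 96 hours, 37 C, 5% CO2; luciferase detection reagent then added and luminescence measured.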
# Cycloheximide cs: Cycloheximide Counterscreen for Small Molecule Inhibitors of Shiga Toxin | cell reporter, cycloheximide protein synthesis inhibition counterscreen | 12% of 300,000 active | max response, %; in the data active = max response mostly above about 13%, no sharp cut-off; inactive = mostly below about 14%; note: read at 38.3 µM for the half of the compounds with a filed dose; 0% is about no effect
# Shiga toxin inh: A qHTS for Small Molecule Inhibitors of Shiga Toxin; Vero cells, Shiga toxin protein synthesis inhibition reporter; 9.2% of 290,000 active; inhibition, % at 38.7 µM; AID 2315, 2010; in the data active = inhibition mostly above about 28%, no sharp cut-off; inactive = mostly below about 43%; note: 0% is about no effect
# Pf growth 48h: Primary qHTS for delayed death inhibitors of the malarial parasite plastid, 48 hour incubation | P. falciparum luciferase growth in erythrocytes, 48 h | Potency, µM (series often up to 28.7 µM), inactives show top-dose activity change, negative = inhibition, actives largely listed as inhibitors | 5.9% of 310,000 active | AID 504832, 2011; note: potency is the fitted concentration of half-maximal effect; % is set by controls: 0 for no effect and ±100 for the full control effect
#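 Luminescence readout; reporter = integrated firefly luciferase in P. falciparum. RBC culture at 2% hematocrit, 0.1% parasitemia final, 37 C/5% CO2; decreased signal taken as growth inhibition.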
# AMA1-RON2 inh: qHTS for Inhibitors of AMA1-RON; Towards Development of Antimalarial Drug Lead: Primary Screen; Plasmodium falciparum AMA1 (3D7) - RON2 peptide interaction; 0.2% of 360,000 active; AID 720542, 2013; AlphaScreen AMA1-biotinylated RON2 peptide binding; Potency, µM (series often up to 58.2 µM), for the others: at the highest dose activity change, negative = inhibition, actives largely listed as inhibitors;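 note: potency is the fitted concentration of half-maximal effect; 0% = vehicle wells and -100% = peptide control; nearly all actives have a fitted effect of over 45% in size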
#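 AMA1 (3D7) with his tag at 25 nM final met compounds first, then biotinylated RON2 peptide at 25 nM; detection used donor plus acceptor beads, 10 µg/mL apiece, read by AlphaScreen after 30 min at room temperature.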
# * hit, by the source's call; i = inactive; ? = inconclusive; · = not tested or not shown; ! = not active in a repeat; [ ] = another dose, or the depositor's remark. Hits are enriched below; roughly 19% of the tested compounds scored in any of these assays. Unless noted, calls come from the whole dose curve; as a rule, active = well fitted curve in the direction sought with a large enough effect; inconclusive = small, poorly fitted or top-dose-only effect, or another doubt; inactive = no such curve, though single readings can be large; an effect the other way counts as inactive or inconclusive.
SMILES,SARS PLP yeast,Pf growth 96h,Cycloheximide cs,Shiga toxin inh,Pf growth 48h,AMA1-RON2 inh
CC(C)C(NC(=O)c1ccc(C(C)(C)C)cc1)C(=O)Nc1ccc(N2CCOCC2)cc1 (stereo unspecified),-3%,?,·,·,13µM*,-6%
Cc1cccc(-c2cc(NCCc3cccnc3)n3nccc3n2)c1,·,·,·,·,·,-1%
CCc1cc(C(=O)N(CCCOC)c2c(N)n(Cc3ccccc3)c(=O)[nH]c2=O)sc1C,·,1%,·,·,?,-3%
O=C(CC1OC(=O)c2ccccc21)NCC1COc2ccccc2O1 (stereo unspecified),4%,16%,·,·,23%,-7%
COc1ccc(C2NCc3ccc4c(c3-n3cccc32)OCO4)cc1O (stereo unspecified),-10%,·,-3,-8,6.6µM*,-26%
C1=CCN(Cc2ccccc2)C1,6%,98%,-3,-4,48%,3%
COc1ccc(CCNC(=O)CSc2nn3c(=O)c(C)nnc3s2)cc1OC,-3%,0.21µM*,-2,-9,5.2µM*,141%
CS(=O)(=O)N(CC(=O)N1CCN(Cc2ccccc2)CC1)c1cccc([N+](=O)[O-])c1,5%,2.9µM*,1,-9,?,-2%
O=C(CN1CCN(C(=O)CN2C(=O)NC3(CCCC3)C2=O)CC1)Nc1cccc(F)c1,4%,17%,·,·,-7%,6%
CCC1(C)N=C(c2ccc3c(c2)OCO3)CC(c2ccccc2O)N1 (stereo unspecified),-26%,·,44*,66*,4.7µM*,-3%
C/C(=N\NC(=O)c1ccoc1C)c1cccc2ccccc12,-8%,12%,62*,80*,?,26%
O=C(CC1Nc2ccccc2NC1=O)NCC1COc2ccccc2O1 (stereo unspecified),1%,11%,9,14,12µM*,-4%
COc1ccc(CC(=O)NCC2CCCN(Cc3ccccc3OC)C2)cc1 (stereo unspecified),3%,-3%,-1,-22,-34%,6%
COc1cc(CN2CCN(c3cc(C)ccc3C)CC2)cc([N+](=O)[O-])c1O,·,·,·,·,·,-2%
CC1(C(=O)NCCOc2ccccc2Cl)CC1(Cl)Cl (stereo unspecified),·,?,9,18,59%,19%
COC(=O)c1ccccc1NC(=O)c1cnn2cccnc12,-1%,18%,-1,-14,7%,4%
CCCCNC(=S)NNc1c(Cl)cc(Cl)cc1Cl,14%,8.3µM*,-1,3,-2%,-8%
CC12CCCC[C@@H]1CCC1C2CCC2(C)C1CC[C@@]2(O)CNCCO (stereo partly specified),-3%,33%,-5,-2,17%,6%
Cc1cc(C)cc(N(C(=O)c2sc(C)nc2C)C(C(=O)NCc2ccco2)c2ccccc2)c1 (stereo unspecified),2%,12µM*,6,14,?,-3%
COCCNc1c2c(nc3ccccc13)CCC2,-7%,9.3µM*,-1,-17,?,2%
CC(C)c1ccc(-c2noc(C3CCCN(C(=O)c4ccc(F)cc4F)C3)n2)cc1 (stereo unspecified),-7%,51%,55*,38*,?,8%
CC1CCCCN1CCNc1nc(=S)[nH]c2ccccc12 (stereo unspecified),-2%,2.3µM*,-3,-21,3%,-6%
Cc1cc(=O)c2c(C)ccc(C)c2[nH]1,0%,32%,-8,-10,-11%,4%
CC(=O)Nc1ccc(S(=O)(=O)N2CCCc3ccccc32)cc1,2%,-23%,-3,-6,-13%,3%
O=C(COc1cccc(Cl)c1)Nc1ccc(N2CCOCC2)cc1,4%,-7%,-2,4,·,-7%
SMILES,SARS PLP yeast,Pf growth 96h,Cycloheximide cs,Shiga toxin inh,Pf growth 48h,AMA1-RON2 inh
Cc1cc(C)nc(SCc2nnc(SCC(N)=O)o2)n1,0%,?,-2,-8,37%,-11%
CCCOc1ccc(-c2nc(C#N)c(NCCCn3ccnc3)o2)cc1,4%,7.4µM*,-4,-6,10µM*,0%
COCCNCc1cc(C)n(-c2cc(S(=O)(=O)N3CCOCC3)ccc2N2CCCC2)c1C,·,·,·,·,·,-8%[11.6 µM]
Cc1cccc(C)c1C(=O)N[C@@H](Cc1ccccc1)C(=O)O,-1%,35%,1,-10,49%,5%
COc1ccc(NC(=O)N(C)C[C@H]2Oc3ccc(NS(=O)(=O)c4ccc(OC)cc4)cc3C(=O)N([C@H](C)CO)C[C@@H]2C)cc1,5%,·,·,·,·,2%
CCCNC(=O)c1cc(-c2ccco2)on1,-20%,0%,49*,120*,445%,-3%
CCN(CC)CCNc1ncnc2c1sc1nc(N3CCOCC3)c3c(c12)CC(C)(C)SC3,5%,5.2µM*,-3,-9,?,13%
COc1ccc(CSc2cccc3cccnc23)cc1[N+](=O)[O-],7%,6.6µM*,14,49,69%,-12%
CC(=O)Nc1ccc(C(=O)Nc2cccc(S(=O)(=O)N(C)c3ccccc3)c2)cc1,9%,?,·,·,9.3µM*,2%
CC(C)c1ccc(NC(=O)c2ccccc2NC(=O)C2CCCCC2C(=O)O)cc1 (stereo unspecified),-1%,169%,39*,60*,141%,-7%
CC(C)NC(=O)c1ccc(COc2ccc(C(C)(C)C)cc2)o1,-8%,?,95*,160*,-15%[0.00184 µM],0%
CC(Cc1ccccc1)=NNS(=O)(=O)c1ccc([N+](=O)[O-])cc1,·,·,·,·,·,0%
COc1ccc(CN(C)CC(=O)N2CCc3ccccc3C2)cc1,3%,3%,-2,-14,11%,-21%
CC(C)(C)C(=O)Nc1ccccc1C(=O)Nc1ccccn1,1%,0%,-1,13,-21%,-12%
O=C(O)c1ccc(COc2ccc3ccccc3c2/C=C2/NC(=O)N(c3ccccc3)C2=O)cc1,-39%,?,2,6,5.9µM*,-5%
O=C1NC(=O)C(=Cc2ccc(Sc3ccccc3)o2)C(=O)N1,1%,32%,20*,34,16%,-19%
O=S(=O)(c1cccc(Cn2nnc(-c3ccccc3)n2)c1)N1CCOCC1,-2%,·,·,·,·,-2%
O=C(Cn1nnc2ccccc2c1=O)Nc1ccc2c(c1)CCC2,1%,?,7,9,24%,-4%
COc1ccc(-n2nc(C(=O)c3cccs3)cc(-c3nc4ccccc4[nH]3)c2=N)cc1,-9%,?,1,-3,3.3µM*,51%
